Reference: PubChem BioAssay
Active and inactive are the calls of the source.

How the values were obtained:
[1] = binders of probe aFSTL3 on microarray, primary screen, stem cell growth factor project, biochemical, small-molecule microarray, fluorescence 635/667 (AID 1064); settings: higher = more signal;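 note: measures binding of the biotinylated anti-FSTL3 antibody to printed compounds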
[2] = binders from COS7 lysate, DM2A8 probe, primary screen, torsin A project, cell lysate, small-molecule microarray, fluorescence 635/667 (AID 1065); settings: higher = more signal, COS7 lysate expressing mutant human TOR1A
[3] = binders of probe aFGF2 on microarray, primary screen, stem cell growth factor project, biochemical, small-molecule microarray, fluorescence 635/667 (AID 1067); settings: higher = more signal;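 note: measures binding of biotinylated aFGF2 protein to printed compounds on slides; z-score merges feature fluorescence and signal-to-noise across triplicate slides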
[4] = binders of probe aFGF10 on microarray, primary screen, stem cell growth factor project, biochemical, small-molecule microarray, fluorescence 635/667 (AID 1071); settings: higher = more signal;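 note: score merges 667 nm spot intensity and signal to noise from triplicate slides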
[5] = target: Neurogenic locus notch homolog protein 2 (Homo sapiens) (UniProt Q04721); test: Notch2 binders on small-molecule microarrays, primary screen, biochemical, small-molecule microarray, 635 nm fluorescence, stem cell growth factors (AID 1073); settings: Notch2 binding, higher = more signal
[6] = target: Pro-neuregulin-1, membrane-bound isoform (Homo sapiens) (UniProt Q02297); test: NRG1 binders on small-molecule microarrays, primary screen, psychiatric disease protein project, biochemical, small-molecule microarray, fluorescence 635/667 (AID 1075); settings: NRG1 binding, 635 nm fluorescence, higher = more signal;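 note: score combines 667 nm spot fluorescence with signal to noise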
[7] = tested on: Neuregulin-1 EGF-like domain; test: binders of neuregulin-1 EGF-like domain, primary screen, biochemical, small-molecule microarray, 635 nm fluorescence (AID 1081); settings: small-molecule microarray binding, higher = more signal;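 note: binding of the protein to compounds printed on small-molecule microarray slides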
[8] = FRG1 promoter luciferase signal modulators, primary screen, FRG1 inhibition for FSHD, cell-based, C2C12 myotubes, firefly/Renilla luciferase, luminescence (AID 1084); settings: higher = more signal, called active from +8 up or from −8 down
[9] = binders of probe aFST on microarray, primary screen, stem cell growth factor project, biochemical, small-molecule microarray, fluorescence 635/667 (AID 1086); settings: higher = more signal;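 note: score merges 667 nm fluorescence with signal-to-noise of each printed compound spot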
[10] = binders of probe aHhip on microarray, primary screen, stem cell growth factor project, biochemical, small-molecule microarray, fluorescence 635/667 (AID 1087); settings: higher = more signal;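 note: score merges spot fluorescence at 667nm with spot signal to noise ratio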
[11] = tested on: PRMT1 (protein arginine N-methyltransferase 1); test: PRMT1 binders on small-molecule microarrays, primary screen, biochemical, small-molecule microarray, 635 nm fluorescence (AID 1088); settings: small-molecule microarray binding, higher = more signal;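 note: binding of Prmt1 protein to compounds spotted on small-molecule microarray slides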
[12] = yeast growth modulation, basal conditions, primary screen, YJM789 clinical isolate, OD600, 24 h (AID 1089);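 note: growth of clinical yeast isolate S. cerevisiae YJM 789 seeded 1000 cells per well; test concentration not given here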; settings: S. cerevisiae YJM789 growth, higher = more signal, called active from +8 up or from −8 down
[13] = fission yeast growth modulation, primary screen, strain 972, OD600, 24 h, no modulator (AID 1090);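 note: basal condition with compound alone and no growth modifier present; test concentration not given here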; settings: S. pombe 972 growth, higher = more signal, called active from +8 up or from −8 down
[14] = S. cerevisiae growth modulation with rapamycin, primary screen, strain BY4716, OD600, 96 h (AID 1091); settings: higher = more signal, called active from +8 up or from −8 down; note: test concentration not given here
[15] = target: Torsin-1A-interacting protein 2 (Homo sapiens) (UniProt Q8NFQ8); test: LULL1 binders on small-molecule microarray, primary screen, cell lysate, human LULL1 lysate, 635/667 nm fluorescence (AID 1092); settings: hLULL1 lysate binding, 635 nm fluorescence, higher = more signal;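 note: probe is lysate of COS7 cells overexpressing human LULL1; score merges per-feature 667 nm fluorescence with signal-to-noise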
[16] = E. coli growth modulation, two-sided OD650, primary screen, E. coli filamentation project, strain DRC41, 24 h (AID 1093); settings: OD650, 24 h, higher = more signal, called active from +8 up or from −8 down;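 note: MC1000 strain lacking acrAB efflux and sulA so SOS filamentation is blocked; test concentration not given here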
[17] = small-molecule microarray binders of probe aLefty2, primary screen, biochemical, biotinylated probe, 635/667 nm fluorescence (AID 1094); settings: higher = more signal;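 note: score merges spot fluorescence near 667 nm with spot signal-to-noise ratio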
[18] = tested on: Noggin (protein binding on small-molecule microarray); test: Noggin binders on small-molecule microarray, primary screen, biochemical, 635/667 nm fluorescence (AID 1095); settings: 635 nm fluorescence, higher = more signal;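 note: score merges 667 nm feature fluorescence with signal to noise over triplicate slides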
[19] = target: Neurogenic locus notch homolog protein 3 (Homo sapiens) (UniProt Q9UM47); test: NOTCH3 binders on small-molecule microarray, primary screen, biochemical, 635/667 nm fluorescence (AID 1096); settings: NOTCH3 binding, 635 nm fluorescence, higher = more signal
[20] = small-molecule microarray binders of probe aEGFR, primary screen, biochemical, biotinylated probe, 635/667 nm fluorescence (AID 1097); settings: higher = more signal;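 note: probe is a biotinylated anti-EGFR antibody binding compounds printed on slides; score combines fluorescence near 667 nm and signal to noise of each spot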

Sequence of Torsin-1A-interacting protein 2 (Homo sapiens) (Q8NFQ8 whole entry, looked up): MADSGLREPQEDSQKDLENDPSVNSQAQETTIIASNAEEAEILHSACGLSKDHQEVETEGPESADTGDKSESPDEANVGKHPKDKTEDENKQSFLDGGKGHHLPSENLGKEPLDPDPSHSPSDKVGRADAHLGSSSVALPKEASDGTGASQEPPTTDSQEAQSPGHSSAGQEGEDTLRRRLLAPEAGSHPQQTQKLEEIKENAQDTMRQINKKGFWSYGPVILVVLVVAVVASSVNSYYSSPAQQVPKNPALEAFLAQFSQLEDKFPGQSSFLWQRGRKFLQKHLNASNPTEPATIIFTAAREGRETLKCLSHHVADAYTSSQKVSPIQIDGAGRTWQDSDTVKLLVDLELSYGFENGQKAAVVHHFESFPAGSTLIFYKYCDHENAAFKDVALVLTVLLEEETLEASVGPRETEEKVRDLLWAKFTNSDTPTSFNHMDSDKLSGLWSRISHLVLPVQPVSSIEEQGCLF
Sequence of Neurogenic locus notch homolog protein 3 (Homo sapiens) (Q9UM47 whole entry, looked up): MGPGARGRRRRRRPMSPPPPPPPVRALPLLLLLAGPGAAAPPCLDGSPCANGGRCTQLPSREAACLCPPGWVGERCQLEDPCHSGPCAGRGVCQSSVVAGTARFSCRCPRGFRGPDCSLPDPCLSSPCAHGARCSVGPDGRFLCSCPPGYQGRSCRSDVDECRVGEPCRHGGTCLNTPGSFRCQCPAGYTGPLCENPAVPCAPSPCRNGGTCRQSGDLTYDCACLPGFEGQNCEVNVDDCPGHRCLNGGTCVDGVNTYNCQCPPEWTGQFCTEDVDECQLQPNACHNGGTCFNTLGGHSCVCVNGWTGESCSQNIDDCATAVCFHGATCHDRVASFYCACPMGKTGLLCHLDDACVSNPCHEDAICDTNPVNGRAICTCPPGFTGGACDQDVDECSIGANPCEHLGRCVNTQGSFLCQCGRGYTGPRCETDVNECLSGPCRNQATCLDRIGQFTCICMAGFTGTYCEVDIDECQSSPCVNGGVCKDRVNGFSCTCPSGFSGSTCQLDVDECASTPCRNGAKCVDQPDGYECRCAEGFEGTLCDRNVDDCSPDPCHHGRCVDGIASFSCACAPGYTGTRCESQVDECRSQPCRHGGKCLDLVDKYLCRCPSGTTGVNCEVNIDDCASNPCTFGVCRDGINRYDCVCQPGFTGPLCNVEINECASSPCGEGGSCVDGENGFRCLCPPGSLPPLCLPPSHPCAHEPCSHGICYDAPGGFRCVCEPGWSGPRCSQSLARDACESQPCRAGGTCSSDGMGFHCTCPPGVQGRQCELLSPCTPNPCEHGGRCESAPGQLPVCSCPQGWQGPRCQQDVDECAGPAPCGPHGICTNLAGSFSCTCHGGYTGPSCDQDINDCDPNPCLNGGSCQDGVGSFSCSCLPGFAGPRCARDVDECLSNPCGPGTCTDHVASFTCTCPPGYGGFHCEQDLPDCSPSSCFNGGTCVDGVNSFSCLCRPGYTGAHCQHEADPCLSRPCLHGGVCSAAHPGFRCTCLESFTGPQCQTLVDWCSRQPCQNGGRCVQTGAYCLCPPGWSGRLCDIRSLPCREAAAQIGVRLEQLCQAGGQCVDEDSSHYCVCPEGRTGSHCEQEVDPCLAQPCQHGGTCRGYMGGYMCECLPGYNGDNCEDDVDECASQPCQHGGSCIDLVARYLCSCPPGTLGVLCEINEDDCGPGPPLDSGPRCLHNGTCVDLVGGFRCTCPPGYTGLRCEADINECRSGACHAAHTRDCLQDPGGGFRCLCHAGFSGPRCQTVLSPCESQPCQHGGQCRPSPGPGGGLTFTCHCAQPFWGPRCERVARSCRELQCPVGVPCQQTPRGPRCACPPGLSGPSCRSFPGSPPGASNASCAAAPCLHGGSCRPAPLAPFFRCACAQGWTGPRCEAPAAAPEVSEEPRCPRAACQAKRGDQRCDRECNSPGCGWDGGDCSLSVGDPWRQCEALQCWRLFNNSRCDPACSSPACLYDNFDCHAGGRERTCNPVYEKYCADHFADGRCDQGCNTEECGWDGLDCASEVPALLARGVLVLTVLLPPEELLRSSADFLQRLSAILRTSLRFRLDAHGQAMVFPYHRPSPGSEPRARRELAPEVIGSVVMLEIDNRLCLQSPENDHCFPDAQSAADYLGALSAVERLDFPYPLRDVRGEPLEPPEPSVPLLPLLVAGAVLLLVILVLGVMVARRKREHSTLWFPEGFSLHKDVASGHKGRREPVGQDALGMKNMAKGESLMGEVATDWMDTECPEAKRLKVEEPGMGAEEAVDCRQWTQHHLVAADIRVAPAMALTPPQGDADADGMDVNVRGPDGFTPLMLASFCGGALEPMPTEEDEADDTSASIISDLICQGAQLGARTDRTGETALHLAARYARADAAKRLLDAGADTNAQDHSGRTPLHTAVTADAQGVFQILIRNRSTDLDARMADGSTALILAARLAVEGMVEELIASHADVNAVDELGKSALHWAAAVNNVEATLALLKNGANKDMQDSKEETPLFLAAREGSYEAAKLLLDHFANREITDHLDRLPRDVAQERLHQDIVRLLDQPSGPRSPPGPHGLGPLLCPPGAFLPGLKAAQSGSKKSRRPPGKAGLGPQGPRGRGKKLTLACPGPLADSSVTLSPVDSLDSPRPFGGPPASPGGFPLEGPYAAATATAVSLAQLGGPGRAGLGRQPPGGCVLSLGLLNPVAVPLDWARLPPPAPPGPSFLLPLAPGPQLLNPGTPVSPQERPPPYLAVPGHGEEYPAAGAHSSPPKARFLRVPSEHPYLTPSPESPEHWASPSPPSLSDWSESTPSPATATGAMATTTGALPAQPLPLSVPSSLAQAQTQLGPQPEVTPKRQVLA
Sequence of Pro-neuregulin-1, membrane-bound isoform (Homo sapiens) (Q02297 whole entry, looked up, the tested form may be a part, canonical isoform): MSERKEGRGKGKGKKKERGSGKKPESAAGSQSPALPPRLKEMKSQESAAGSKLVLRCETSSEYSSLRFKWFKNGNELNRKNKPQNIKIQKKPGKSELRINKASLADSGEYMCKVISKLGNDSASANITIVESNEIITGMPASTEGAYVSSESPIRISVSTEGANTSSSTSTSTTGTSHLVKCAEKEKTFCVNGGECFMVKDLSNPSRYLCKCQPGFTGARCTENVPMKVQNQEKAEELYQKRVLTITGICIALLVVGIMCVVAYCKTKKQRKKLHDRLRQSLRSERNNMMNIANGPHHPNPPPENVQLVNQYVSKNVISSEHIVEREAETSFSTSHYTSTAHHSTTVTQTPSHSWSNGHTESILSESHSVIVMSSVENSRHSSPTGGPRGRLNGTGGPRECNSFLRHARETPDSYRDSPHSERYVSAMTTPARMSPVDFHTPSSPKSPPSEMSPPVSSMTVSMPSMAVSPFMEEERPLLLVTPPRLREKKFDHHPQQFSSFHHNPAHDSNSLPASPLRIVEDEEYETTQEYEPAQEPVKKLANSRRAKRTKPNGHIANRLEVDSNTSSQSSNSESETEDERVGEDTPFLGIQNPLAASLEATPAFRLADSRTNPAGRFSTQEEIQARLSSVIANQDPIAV

SMILES	composite z-score [1]	composite z-score [2]	composite z-score [3]	composite z-score [4]	composite z-score [5]	composite z-score [6]	composite z-score [7]	z-score [8]	composite z-score [9]	composite z-score [10]	composite z-score [11]	z-score [12]	z-score [13]	z-score [14]	composite z-score [15]	z-score [16]	composite z-score [17]	composite z-score [18]	composite z-score [19]	composite z-score [20]
COC(=O)[C@H](C)NC(=O)CC=C[C@@H](C)[C@@H]1C=C[C@H](O)[C@@H](CO)O1	-0.636	0.677	-0.134	0.538	0.0931	-0.419	0.655	0.439 (inactive)	0.258	-0.0645	0.854	0.351 (inactive)	0.245 (inactive)	0.358 (inactive)	0.248	1.02 (inactive)	-0.0381	1.34	0.873	0.241
COC(=O)C1=C(C)N(Cc2ccccc2)C2=C3C(=O)OCC[C@@H]3[C@@](O)(C(=O)OC)C(=O)N2[C@@H]1c1ccccc1	-0.69	-0.0402	-0.118	0.495	0.346	-0.143	0.0271	0.245 (inactive)	-0.0464	0.0139	-0.737	0.833 (inactive)	-0.992 (inactive)	-0.265 (inactive)	0.0296	0.659 (inactive)	-0.0342	0.454	0.542	0.0035
COc1ccc(O[C@H]2C=C[C@@H](c3ccccc3)O[C@@H]2COC(=O)CCC(C)=NOC[C@@H](O)COCc2ccco2)cc1	0.776	-1.81	-0.411	-1.98	-2.67	-1.28	-0.649	0.838 (inactive)	-2.3	-0.115	-1.02	-1.2 (inactive)	-0.761 (inactive)	-0.244 (inactive)	-1.82	-0.541 (inactive)	-0.443	-1.66	-1.74	-0.48
C#CCCCON=C1[C@H]2CCn3c(=O)n(Cc4cc5c(cc4Cl)OCO5)c(=O)n3[C@H]2[C@H](O)[C@@H]2O[C@H]12	-0.652	0.203	-0.108	0.365	0.63	0.113	0.107	-0.12 (inactive)	0.241	-0.0645	0.0698	0.842 (inactive)	1.28 (inactive)	1.63 (inactive)	0.0322	0.314 (inactive)	0.147	0.508	0.836	-0.191
CCN1C(=O)[C@H]2[C@H]3[C@H](O)[C@H](O)CC(=NOC(C)CN4CCCc5nc(C)c(C)cc54)[C@@H]3CC[C@H]2C1=O (stereo not given in full)	-0.342	0.564	-0.0468	0.49	0.724	-0.0318	0.963	-0.266 (inactive)	0.372	0.0596	1.46	-0.0428 (inactive)	1.19 (inactive)	0.385 (inactive)	0.404	1.32 (inactive)	0.0416	1.16	0.597	0.012
CCN1C(=O)[C@H]2[C@H]3[C@H](O)[C@H](O)CC(=NOCC(C)C)[C@H]3CC[C@H]2C1=O	-0.801	0.328	-0.0977	0.329	0.351	-0.139	0.124	0.268 (inactive)	0.101	-0.079	-0.332	-0.349 (inactive)	0.735 (inactive)	0.512 (inactive)	-0.153	0.769 (inactive)	-0.019	0.569	0.599	0.0167
CCN1C(=O)[C@H]2[C@H]3[C@H](O)[C@H](O)CC(=NO[C@@H]4O[C@H](COC(C)=O)[C@@H](OC(C)=O)[C@H](OC(C)=O)[C@H]4OC(C)=O)[C@@H]3CC[C@H]2C1=O	-0.665	0.588	-0.0319	0.794	0.948	0.357	1	0.186 (inactive)	0.054	-0.0994	1.29	0.461 (inactive)	0.208 (inactive)	0.47 (inactive)	1.05	1.16 (inactive)	0.015	0.597	1.03	0.0091
CCOC(=O)CCN1C(=O)[C@H]2[C@@H]3C(=CC[C@H]2C1=O)C(=O)[C@H]1O[C@H]1[C@H]3O	-0.128	-0.42	-0.137	-0.199	-0.582	-0.426	0.503	-2.91 (inactive)	-0.481	-0.137	-0.571	0.151 (inactive)	0.0483 (inactive)	-0.384 (inactive)	-0.0261	-0.518 (inactive)	-0.27	-0.861	-1.75	-0.122
CCOC(=O)[C@H](CC(C)C)NC(=O)CCC1CC(OC(=O)NCc2ccc3c(c2)OCO3)CC2(CCCC(COC(=O)NCc3ccccc3)O2)O1 (stereo not given in full)	-0.542	0.01	-0.0667	0.536	0.375	0.929	1.12	1.61 (inactive)	0.986	-0.0994	0.974	0.177 (inactive)	1.12 (inactive)	0.0835 (inactive)	1.83	0.314 (inactive)	-0.124	0.684	0.845	-0.0978
CC(CCN1CCc2nc(-c3ccccc3)c(-c3ccccc3)cc2C1)=NO[C@@H](C)c1cc(-c2c(C)cc(C)cc2C)no1	0.037	0.0468	-0.14	0.155	-0.846	0.129	0.55	0.687 (inactive)	0.0035	-0.13	0.535	-0.295 (inactive)	-0.974 (inactive)	-3.2 (inactive)	0.838	-0.394 (inactive)	-0.186	-0.0011	-1.29	-0.17
